Hit rate of the full screen: of about 4,800 compounds, about 420 (8.8%) showed an effect of 50% or more. The entries come from a sample that favours strong results as a whole.
system: Plasmodium falciparum; experiment: Confirmatory screen in NF54 nanoGlo assay, in single point, at 2uM, 72h; type: functional, Erythrocyte; details: timepoint 72 hour

In order of rising “% Inhibition” value:
1. Cc1ccc(S(=O)(=O)Cc2nc(-c3ccc(C(=O)NCc4ccc(C)o4)cc3)oc2C)cc1  -18%
2. Cc1nc2c(Oc3ccccc3)cccc2c2c1CCN2c1ccc(OC(F)(F)F)cc1  -17%
3. Cc1ccc(CN2C(=O)[C@@H]3CCCN3c3ccc(C(F)(F)F)cc32)cc1  -17%
4. COCc1cc2nn(CC(=O)Nc3ccc(F)cc3C)c(=O)n2c(-c2ccccc2)n1  -15%
5. CC1(C)Oc2cc(S(=O)(=O)NC3CCCCC3)ccc2NC1=O  -14%
6. Cc1ncsc1C(=O)N1CCC2(CCCCC2)C1  -14%
7. Cc1nn(C)c(C)c1OCc1nnc(C2CCC2)n1C  -14%
8. CCC(C)(C)NCC(=O)Nc1cc(F)ccc1F  -13%
9. CC1=N[C@H](N2CCN(c3ccccc3)CC2)NC(O)=C1  -12%
10. CC(C)(CNC(=O)[C@](C)(N)c1ccccc1)C(=O)O  -11%
11. Cc1cc(C(=O)NCc2ccncc2)no1  -11%
12. CC[C@@H](CO)NCc1cc(Br)ccc1OC  -11%
13. COc1ccc(N2CCN(c3nccn4nc(-c5ccc(OC)c(OC)c5)cc34)CC2)cc1  -10%
14. Cc1nc(-c2ccc(NCc3cc4ccccc4o3)nc2)[nH]c(=O)c1C  -10%
15. CCOC(=O)COc1cc(N)c(F)cc1Cl  -10%
16. CCCNC(=O)C1=Cc2ccccc2OC=C1  -9%
17. O=C(c1sc2ccccc2c1Cl)n1nnc2ccccc21  -8%
18. COc1ccc([C@H]2[C@H](C(=O)NC3CCCCCC3)CCC(=O)N2C)cc1  -8%
19. Cc1cc(N(CCO)C2CC2)nc(C2CC2)n1  -8%
20. O=C(NCc1ccncc1)c1cc(C(=O)C2CCCCC2)c[nH]1  -7%
21. CC(C)(C)OC(=O)N1CCc2ncn(Cc3ccc(F)cc3)c(=O)c2C1  -7%
22. CCOC(=O)N1CCN(c2nccn3nc(-c4ccc(OC)c(OC)c4)cc23)CC1  -6%
23. O=C(O)[C@H]1CC(=O)N(c2ccc3nc(-c4cccc(F)c4)oc3c2)C1  -6%
24. CCn1ccc([C@H](C)NC(=O)c2cc(C)c(C)s2)n1  -6%
25. CCc1cc(C(=O)N[C@@H](C)c2ccccc2)c2c(C3CC3)nn(Cc3ccccc3)c2n1  -6%
26. CCn1nccc1C(=O)N1CC[C@H](CC(=O)NCc2ccncc2)C1  -6%
27. CCOC(=O)CNc1ccc(F)c(Cl)c1  -6%
28. Clc1cc(CNCCc2ccccc2)ccc1OCc1ccccc1  -6%
29. c1ccc2c(c1)ccc1oc(-c3ccn[nH]3)cc12  -5%
30. Cn1nc(-c2nc(-c3ccc(F)cc3)no2)c2c1CCN(C(=O)c1cccc(Cl)c1)C2  -5%
31. Cc1nn(C)c(C)c1-c1cc(C(=O)Nc2cc(F)ccc2F)c2c(C)nn(C)c2n1  -5%
32. Cc1coc(-c2cc(NC(=O)N(CCO)CC(F)F)ccc2C)n1  -5%
33. CC(C)C(=O)N1CC[C@H](CC(=O)NCc2ccccc2)C1  -4%
34. COc1ccc([C@H](C(=O)Nc2ccc(N(C)C)cc2)N(Cc2ccccc2)C(=O)Cc2ccccc2)cc1OC  -4%
35. CC(C(=O)Nc1ncccn1)N1CCCC1Cn1cccn1 (stereo not given)  -4%
36. Cc1cnc(NC(=O)C(=O)N2CCC[C@H](n3cccn3)C2)s1  -4%
37. O=C(NC1CCCCCC1)c1cn(CC2(O)CCN(Cc3ccccc3)CC2)nn1  -4%
38. CN1CCN(c2nc(-c3cccc(C(F)(F)F)c3)nc3c2cnn3Cc2ccccc2)CC1  -4%
39. O=C(COc1ccc(Cl)cc1)n1c2ccccc2c2ccccc21  -3%
40. COc1ccccc1CNC(=O)c1cn(CC2(O)CCN(Cc3ccccc3)CC2)nn1  -3%
41. CCCn1c(C)ccc(-c2noc(CCCC(=O)N3CCOCC3)n2)c1=O  -3%
42. O=C1C[C@@H](C(=O)N2CCC3(CCCCC3)C2)CCN1  -3%
43. C[C@@H](C1CC1)N(C)S(=O)(=O)Cc1cc(Cl)cc(Cl)c1  -3%
44. C[C@]1(C(=O)O)Nc2ccccc2-c2nc(=O)c(-c3ccccc3)nn21  -2%
45. C#CCCCCC(=O)Nc1ncccc1Cl  -2%
46. C=CCNC(=O)N1CCC(c2nc(C)ccc2C(=O)N2CCCC2)CC1  -2%
47. C=CCS(=O)(=O)NC(=O)c1cc(C)c(C)cc1Cl  -2%
48. OC1CCC(Nc2cncc(-n3cccn3)n2)CC1 (stereo not given)  -2%
49. O=C(C[C@H]1CCC(=O)N(Cc2ccccc2)CC1)NC1CCN(Cc2ccccc2)CC1  -1%
50. O=C(Cc1ccc(Cl)cc1Cl)N1CCc2[nH]nc(C(=O)N3CCN(c4ccccc4)CC3)c2C1  -1%
51. O=C(c1cnc(Nc2nc3ccccc3o2)nc1)N1CCN(c2ccccc2)CC1  0%
52. COc1cc(NC(=O)c2cccc3c(Br)cccc23)ccc1NC(=O)c1ccccc1Cl  0%
53. Cc1nnc([C@@H]2COCCN2Cc2csc(C)c2)o1  0%
54. COc1cc(OC)cc(C(=O)Nc2cnc(N3CCCCC3)c(C)c2)c1  0%
55. COC(=O)c1ncn2c1C(=O)N(Cc1ccccc1OC)[C@](C)(C(=O)NC1CCCCC1)C2  0%
56. CCCc1nc(N2CCCN(C(=O)C3CCCCC3)CC2)c2c(C)nn(-c3ccccc3)c2n1  0%
57. CC(C)Cn1cc2c(C(F)(F)F)cc(=O)n(CCC(=O)Nc3cc(F)ccc3F)c2n1  1%
58. COc1ccc([C@@]2(C)NC(=O)N(CC(=O)N3CC(=O)Nc4ccccc43)C2=O)cc1OC  2%
59. CCN(CC)c1ncnc(N(C)Cc2ccccc2)c1N  2%
60. N#Cc1cc(N2CCc3ccccc3C2)nc2ccccc12  2%
61. Cc1ccccc1-c1nc2cc(NS(=O)(=O)c3ccccc3)ccc2o1  2%
62. Cc1ccc(Cc2nc(N3CCCN(C(=O)c4ccc(C)cc4)CC3)c3cnn(-c4ccccc4)c3n2)cc1  3%
63. Cc1cccn(Cc2nnnn2C2CC2)c1=O  3%
64. O=C(O)c1csc(-c2csc(CCN3C(=O)c4ccccc4C3=O)n2)n1  3%
65. CCOc1ccc(-n2c(CN3CCN(C(=O)c4ccco4)CC3)nc3ccccc3c2=O)cc1  3%
66. COc1ccc2ncc(=O)n(CCOc3ccccc3)c2c1  4%
67. Cn1nc(C(=O)Nc2nnc[nH]2)ccc1=O  4%
68. Cc1cccc(NS(=O)(=O)c2cc(C(=O)NCc3ccc4c(c3)OCO4)ccc2Cl)c1C  5%
69. CN(c1nc2c(cnn2C)c(=O)[nH]1)C1CCCC1c1ccc(C(F)(F)F)cc1 (stereo not given)  6%
70. O=C(CCC1CCCC1)N1CCC(N2CCCCCC2)CC1  6%
71. C[C@]1(CCc2ccc(O)cc2)Nc2ccccc2-c2nc(=O)c(-c3ccc(F)cc3)nn21  8%
72. CCc1nnc2ccc(S(=O)(=O)Nc3ccc(Cl)cc3)cn12  8%
73. COc1ccccc1CNCCNC(=O)c1ccncc1  8%
74. O=S(=O)(c1ccccc1)N1CCC(Nc2ccc(Br)cc2)CC1  10%
75. Cc1cccc(NS(=O)(=O)c2ccc3c(c2)Cc2cc(S(=O)(=O)Nc4cccc(C)c4)ccc2-3)c1  10%
76. COc1ccc(CCc2n[nH]c(NC(=O)CCc3c[nH]c4ccccc34)n2)cc1OC  14%
77. Cc1nnc(NC(=O)c2cc(N3CCCC3)ncn2)s1  14%
78. COc1ccc(NC(=O)c2nc(Nc3ccccc3)c3ccccc3n2)cc1  17%
79. CCOc1cccc(-c2ccc3nc(-c4cccc(OC)c4)c(CCC(=O)NCCc4ccc(OC)c(OC)c4)n3c2)c1  23%
80. COc1ccc(CNC(=O)Nc2ccc3c(c2)N(C(=O)c2ccccc2)CCC3)cc1OC  25%
81. CCCCN1C(=O)[C@H]2[C@H]([C@H](O)c3ccc(Cl)cc3)N[C@@]3(C(=O)Nc4ccccc43)[C@H]2C1=O  25%
82. COc1ccccc1-n1c(=O)n(C2CCCC2)c(=O)c2c1ncn2Cc1ccccc1Cl  37%
83. COc1ccccc1CN(C(=O)c1ccc(C)cc1)c1ccc(CC(=O)NCCN2CCCCC2)cc1  39%
84. Cc1oc(-c2ccn[nH]2)cc1S(=O)(=O)Nc1ccc(F)c(Cl)c1  40%
85. Cc1ccc(C(F)(F)C(=O)NCCC(=O)NS(C)(=O)=O)cc1  49%
86. Cc1oc(-c2ccn[nH]2)cc1S(=O)(=O)Nc1cccc(Cl)c1  52%
87. Cc1cc(N(C)CCC2CC2)nc([C@H](C)N(C)CCC2CC2)n1  52%
88. CCOc1cccc(-c2ccc3nc(-c4cccc(OC)c4)c(CCC(=O)NCCN4CCCC4)n3c2)c1  61%
89. COc1nc(NC[C@H]2CCCN2C(C)C)ncc1F  66%
90. O=c1nc2n(nc1-c1ccccc1)C1(CCC1)Nc1ccccc1-2  74%
91. COc1c2c(cc3c1[C@@H](C#CCOc1ccccc1)[N+](C)(C)CC3)OCO2  75%
92. CCOC(=O)CCn1cc(F)c(=O)[nH]c1=O  77%
93. Cc1ccccc1Cn1cnc2c1c(=O)n(C1CCCCC1)c(=O)n2-c1ccccc1Cl  78%
94. COc1ccccc1Cn1cnc2c1c(=O)n(C1CCCCC1)c(=O)n2-c1ccccc1Cl  83%
95. N#Cc1cccc(-c2n[nH]c3c2CN(c2ccc(-c4ccccc4)nn2)CC3)c1  85%
96. CCOc1ccc(Nc2c3ccccc3nc3ccccc23)cc1  86%
97. Cc1cnccc1NCCNCc1cccc(O)c1Cl  88%
98. CCC(C(=O)Nc1ccc2c(c1)CN(CCc1ccc(OC)c(OC)c1)C(=O)C(C)O2)c1ccccc1 (stereo not given)  94%
99. CN1CCC(n2ncc3[nH]c(-c4ccc(C(F)(F)F)cc4)nc32)CC1  96%
100. Nc1ncc(C(=O)N2CCC3(CCCCCC3)C2)s1  98%

From ChEMBL document CHEMBL4888484, “Replenishing the malaria drug discovery pipeline: Screening and hit evaluation of the MMV Hit Generation Library 1 (HGL1) against asexual blood stage Plasmodium falciparum ,using a nano luciferase reporter read-out” (2022)
